Here are results for eight compounds from article PMC5540273 (PLoS ONE, 2017).

Test systems include PAK1; PAK2; PAK3; PAK4; PAK6; PAK7; PDGFRA; PDGFRB; PDPK1; PFTAIRE2; PHKG1; PHKG2; PIK3C2B; PIK3C2G; PIK3CA; PIK3CB.
Holding throughout (conditions): concentration: 1 μM, replicates: in singlicate; n = 1
Another experiment deals with T1, PCTK1.
T1 construct: gene CDK16

The subject of the next experiment is T2, PCTK2.
T2 construct: gene CDK17

A further experiment has as its system T3, PCTK3.
T3 construct: gene CDK18

The next experiment relates to T4, PFTK1.
T4 construct: gene CDK14
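Note: KINOMEscan kinase panel screen.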

With `CNc1nccc(-c2c(-c3ccc(F)cc3)ncn2C2CCN(C)CC2)n1` [SB-222903], the “%Inh” value in the experiment on PAK1 worked out at 0%; in the experiment on PAK2 it was 13%; in the experiment on PAK3 it was 0%; with PAK4, 0%; in the experiment on PAK6, 0%; in the experiment with PAK7, 0%. For the same compound, the “%Inh” value is given as 0% with PCTK1; 0% in the experiment with PCTK2; 0% with PCTK3; 0% in the experiment with PDGFRA; 17% with PDGFRB; 0% with PDPK1. The “%Inh” value in the experiment with PFTAIRE2, with PFTK1, in the experiment on PHKG1, in the experiment with PHKG2, with PIK3C2B and in the experiment with PIK3C2G was 0% in each case. The “%Inh” value in the experiment on PIK3CA and in the experiment on PIK3CB was 0% each time.
Turning to `CSc1ccc(NC2=C(c3ccccc3Cl)C(=O)NC2=O)cc1` [SB-342411], the “%Inh” value was 0% in the experiment on PAK1; 0% with PAK2; 14% in the experiment on PAK3; 29% in the experiment with PAK4; 8% in the experiment on PAK6; 15% in the experiment with PAK7. Also, the “%Inh” value is 29% in the experiment with PCTK1; 31% in the experiment on PCTK2; 67% with PCTK3; 0% in the experiment on PDGFRA; 31% in the experiment with PDGFRB; 80% in the experiment on PDPK1. In addition, the “%Inh” value came out at 20% in the experiment on PFTAIRE2; 25% in the experiment on PFTK1; 0% in the experiment on PHKG1; 25% with PHKG2; 0% in the experiment on PIK3C2B; 17% in the experiment with PIK3C2G. Moreover, the results for the “%Inh” value in the experiment with PIK3CA and in the experiment with PIK3CB were 0% and 3%, respectively.
In the case of `COC(=O)c1cccc(NC(=O)NCCNc2ccnc(Nc3ccc(F)cc3)n2)c1` [GSK1379883], the “%Inh” value with PAK1, in the experiment on PAK2, in the experiment on PAK3, in the experiment with PAK4, in the experiment on PAK6 and in the experiment on PAK7 was 0% in each case. In addition, the “%Inh” value in the experiment on PCTK1 is 0%; with PCTK2, 0%; in the experiment on PCTK3, 0%; in the experiment on PDGFRA, 0%; in the experiment on PDGFRB, 51%; with PDPK1, 5%. Besides, the “%Inh” value turned out to be 9% in the experiment with PFTAIRE2; 18% in the experiment with PFTK1; 0% in the experiment with PHKG1; 0% in the experiment on PHKG2; 4% in the experiment with PIK3C2B; 0% in the experiment with PIK3C2G. The “%Inh” value in the experiment with PIK3CA was found to be 9%; in the experiment on PIK3CB, 0%.
With `Cc1ccc(C)c(NC(=O)NCCNc2ccnc(Nc3ccc(F)cc3)n2)c1` [GSK1379878], the “%Inh” value in the experiment on PAK1 worked out at 0%; with PAK2 it was 0%; in the experiment on PAK3 it was 0%; in the experiment on PAK4, 0%; in the experiment on PAK6 it was 100%; in the experiment on PAK7, 0%. The “%Inh” value was 0% with PCTK1; 0% in the experiment on PCTK2; 0% in the experiment with PCTK3; 0% in the experiment on PDGFRA; 6% in the experiment on PDGFRB; 0% in the experiment with PDPK1. The “%Inh” value in the experiment with PFTAIRE2 was 10%; in the experiment with PFTK1, 0%; in the experiment with PHKG1, 0%; in the experiment with PHKG2, 0%; in the experiment on PIK3C2B, 0%; in the experiment with PIK3C2G it was 0%. Besides, the “%Inh” value in the experiment with PIK3CA and in the experiment on PIK3CB was 0% in each case.
Turning to `COc1cc2ncnc(Nc3ccc(OCc4ccccc4Br)c(Cl)c3)c2cc1OC.Cl` [GI261590], the “%Inh” value is 14% with PAK1; 22% with PAK2; 38% in the experiment on PAK3; 0% in the experiment on PAK4; 0% in the experiment on PAK6; 5% with PAK7. Further, the “%Inh” value with PCTK1, with PCTK2, in the experiment on PCTK3, in the experiment with PDGFRA, in the experiment on PDGFRB and in the experiment on PDPK1 was 0% in each case. Moreover, the “%Inh” value with PFTAIRE2 is 4%; with PFTK1, 29%; in the experiment with PHKG1, 3%; in the experiment with PHKG2, 0%; in the experiment on PIK3C2B, 0%; with PIK3C2G, 0%. The entries for the “%Inh” value in the experiment on PIK3CA and in the experiment with PIK3CB were 0% and 45%, respectively.
As to `CN1c2ccc(-c3ccc(C(=O)NCCO)cc3)cc2-c2[nH]ncc2S1(=O)=O`, the “%Inh” value in the experiment on PAK1 was determined as 12%; with PAK2, 32%; in the experiment with PAK3 it was 20%; with PAK4 it was 35%; with PAK6 it was 7%; with PAK7, 16%. The “%Inh” value in the experiment with PCTK1 came out at 0%; in the experiment with PCTK2, 28%; in the experiment with PCTK3, 0%; with PDGFRA it was 35%; in the experiment with PDGFRB, 11%; in the experiment with PDPK1 it was 17%. Moreover, the “%Inh” value in the experiment with PFTAIRE2 is given as 0%; in the experiment with PFTK1 it was 0%; with PHKG1 it was 0%; in the experiment on PHKG2 it was 41%; with PIK3C2B, 0%; in the experiment on PIK3C2G, 8%. Moreover, the “%Inh” value in the experiment on PIK3CA and in the experiment on PIK3CB was 0% throughout.
`CC(=O)Nc1n[nH]c2ncc(-c3ccccc3)cc12` [SB-548492]: the “%Inh” value in the experiment with PAK1 was found to be 0%; in the experiment with PAK2, 32%; with PAK3, 0%; in the experiment with PAK4 it was 4%; with PAK6 it was 12%; in the experiment on PAK7, 0%. In addition, the “%Inh” value in the experiment with PCTK1 is 3%; in the experiment on PCTK2, 7%; in the experiment with PCTK3 it was 4%; in the experiment with PDGFRA, 51%; in the experiment with PDGFRB, 90%; with PDPK1, 0%. Moreover, the “%Inh” value is given as 14% in the experiment with PFTAIRE2; 12% in the experiment on PFTK1; 2% with PHKG1; 0% in the experiment on PHKG2; 3% in the experiment on PIK3C2B; 23% with PIK3C2G. The “%Inh” value with PIK3CA and in the experiment with PIK3CB was 0% throughout.
Regarding `Clc1cc(Nc2ncnc3cc[nH]c23)ccc1OCc1ccccn1`, the “%Inh” value with PAK1 worked out at 10%; in the experiment with PAK2 it was 29%; with PAK3 it was 39%; in the experiment on PAK4 it was 10%; in the experiment on PAK6, 29%; with PAK7, 7%. The “%Inh” value in the experiment on PCTK1 amounted to 2%; in the experiment with PCTK2, 19%; in the experiment with PCTK3, 19%; in the experiment with PDGFRA it was 29%; with PDGFRB, 38%; with PDPK1 it was 0%. The “%Inh” value in the experiment with PFTAIRE2 amounted to 5%; with PFTK1, 10%; in the experiment on PHKG1, 0%; in the experiment on PHKG2 it was 0%; in the experiment with PIK3C2B, 15%; with PIK3C2G, 43%. The “%Inh” value came to 8% in the experiment on PIK3CA and 15% in the experiment with PIK3CB.
